Shown are actives, neighbours in structure and some others; about 2% of the full set was active somewhere.
aSyn yeast inh: rescues yeast growth from alpha-synuclein toxicity; Yeast expressing alpha-synuclein, growth rescue, BacTiter-Glo, 24 h; Potency, µM (doses to about 46.1 µM), for the others: at the highest dose growth rescue (activation), hits mostly activators; 0.14% of 370,000 active; AID 652106; note: potency is the fitted concentration of half-maximal effect; % of control where 0% means no effect; nearly all actives have a fitted effect of over 65% in size
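Galactose-induced alpha-syn yeast (OD600=0.02, raffinose-pregrown) + pinned cpd, 24 hr, 30 deg C; growth by BacTiter-Glo luminescence. Growth restoration scores as activation.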
Abeta yeast res: restores growth of yeast expressing A-beta42 peptide | yeast expressing A-beta42, growth rescue, OD600, 48 h; response scale: 0% DMSO, 100% iron-clioquinol control | Potency, µM (highest dose often 46.1 µM), hits mostly activators | 0.063% of 410,000 active | AID 1347071; note: potency is the fitted concentration of half-maximal effect; nearly all actives have a fitted effect of over 55% in size
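Yeast growth medium received pinned compounds, then yeast cells expressing toxic A-beta were added; plates incubated at 30 C for 48 hr. Growth read as absorbance at 600 nm, normalized to DMSO and equimolar FeCl3 plus clioquinol controls.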
mIDH1 inhibitor: human IDH1 R132H inhibition. O75874. IDH1-R132H enzyme, NADPH consumption, diaphorase/resazurin fluorescence. Potency, µM (series often up to 76.6 µM), inactives show at the highest dose activity change, negative = inhibition, hits mostly inhibitors. 0.093% of 390,000 active. AID 602179; note: potency is the fitted concentration of half-maximal effect; % is set by controls: 0 for no effect and ±100 for the full control effect; nearly all actives have a fitted effect of over 65% in size
Target sequence (O75874 whole entry R132H, stated change not applied): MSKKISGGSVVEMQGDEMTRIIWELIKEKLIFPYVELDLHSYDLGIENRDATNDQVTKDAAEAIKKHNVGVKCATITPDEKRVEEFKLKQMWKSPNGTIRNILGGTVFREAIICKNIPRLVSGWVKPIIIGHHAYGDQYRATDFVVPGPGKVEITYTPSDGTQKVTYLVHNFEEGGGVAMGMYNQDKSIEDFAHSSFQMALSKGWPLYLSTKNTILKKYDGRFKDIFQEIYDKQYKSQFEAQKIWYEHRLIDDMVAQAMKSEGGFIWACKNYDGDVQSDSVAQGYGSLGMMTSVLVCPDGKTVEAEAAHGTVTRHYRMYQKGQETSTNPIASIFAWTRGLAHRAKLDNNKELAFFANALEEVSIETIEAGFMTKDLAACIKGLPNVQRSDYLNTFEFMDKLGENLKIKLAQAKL
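IDH1-R132H (0.5 ug/mL dispensed) in pH 7.5 Tris buffer was preincubated 30 min with compound, then given a substrate mix of 0.016 mM NADPH and 2 mM alpha-KG for 80 min at room temperature; remaining NADPH was read by diaphorase/resazurin fluorescence.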
FUS yeast rescue: suppressors of FUS proteinopathy in yeast. S. cerevisiae FUS-expressing, growth rescue, OD600, 24 h. Potency, µM (series often up to 76.6 µM), usual class: activators. 0.24% of 390,000 active;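 note: potency is the fitted concentration of half-maximal effect; plate controls were DMSO vehicle for no effect and reference control for full effect; nearly all actives have a fitted effect of over 55% in size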
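Yeast expressing FUS under galactose induction, OD 0.005 in 2% galactose medium; compounds in a dilution series, 24 h at 30C. Growth rescue by absorbance at 600 nm; CP55940 positive control, DMSO negative.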
TDP43 rescue: inhibitors of TDP-43 toxicity in yeast; 1.8% of 410,000 active; Potency, µM (titrated, usually from 46.1 µM), inactives show top-dose growth rescue (activation), most hits filed as activators; TDP-43 expressing yeast growth rescue, BacTiter-Glo, 24 h; note: potency is the fitted concentration of half-maximal effect; % of control where 0% means no effect; nearly all actives have a fitted effect of over 50% in size
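Readout is BacTiter-Glo luminescence of cell growth, so inhibitors register as activators. TDP-43-expressing yeast at OD600=0.02 in galactose medium, after raffinose pregrowth to mid-log, were incubated with compound for 24 hr at 30 deg C.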
LDHA inh: blocks human lactate dehydrogenase A; purified LDHA, NADH/diaphorase-resazurin fluorescence; active compounds read low; activity change, % (values are at about 110 or 230 µM); 0.15% of 480,000 active; AID 1347041; in the data active = activity change below about -30%; inconclusive = mostly about -25% to -30%;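 note: plate controls were DMSO wells for no effect and wells without enzyme for full effect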
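LDH5 2 nM; NADH 0.06 mM, pyruvate 0.2 mM; 200 mM Tris pH 7.4, EDTA, Tween-20; 5 min RT. Detection: diaphorase 0.133 mg/mL + resazurin 37 µM, fluorescence ex540/em590 at 0 and 20 min; normalized to enzyme-free and DMSO wells.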
* hit, by the source's call; i = inactive; ? = inconclusive; . = no result given; [ ] = another dose, or the depositor's remark. Unless noted, calls come from the whole dose curve; as a rule, active = well fitted curve in the direction sought with a large enough effect; inconclusive = small, poorly fitted or top-dose-only effect, or another doubt; inactive = no such curve, though single readings can be large; an effect the other way counts as inactive or inconclusive.

SMILES | aSyn yeast inh | Abeta yeast res | mIDH1 inhibitor | FUS yeast rescue | TDP43 rescue | LDHA inh
O=C(COC(=O)c1cc([N+](=O)[O-])ccc1Cl)c1cc2ccccc2o1 | . | . | . | . | . | -4
Clc1cccc(OCc2nc(-c3ccncc3)no2)c1 | -7% | i | 12% | i | 11µM* | -7
CC1CCCN(S(=O)(=O)c2ccc(S(=O)(=O)NC(C)c3cccs3)cc2)C1 (stereo not given) | 11% | i | -1% | 32µM* | -12% | 5
O=C(CC1C(=O)OCCN1Cc1ccccc1)Nc1cccc(Cl)c1 (stereo not given) | . | i | 1% | i | 18µM* | 9
Cc1cccc(NC(=S)N2CCCCC2)c1 | -5% | ? | 3% | . | -13% | 0
COC(=O)C1CCN(Cc2cc(=O)oc3cc(C)c(Cl)c(C)c23)CC1 | . | . | . | . | . | 5
O=c1[nH][nH]c2c1[C@@H](c1ccc(F)cc1)O[C@H](CCc1ccccc1)C2 | -13% | i | . | ? | 14% | 1
Cc1[nH]nc(N=CC2=C(O)CC(c3ccco3)CC2=O)c1-c1ccc(Cl)cc1 (stereo not given) | -8% | i | 2% | i | -4% | 1
CC1(Cc2ccc(Cl)cc2)C(=O)Nc2c(Cl)cccc21 (stereo not given) | 5µM* | i | . | i | ? | -2
Cc1cc(Br)cn2c(Cc3ccsc3)c(-c3ccco3)nc12 | -76% | i | . | i | ? | 0
COc1ccccc1C(=O)Nc1ccc2oc(-c3cccc(F)c3)nc2c1 | . | . | . | . | . | -2
Cc1cccc(N2C(=O)N(Cc3cc(=O)n4ccccc4n3)c3ccccc3S2(=O)=O)c1 | . | i | 22% | ? | -4% | 3
Cc1cc(C)nc(SC2c3cccc4cccc(c34)C2NS(=O)(=O)c2ccccc2)n1 (stereo not given) | -2% | i | 4% | i | ? | -1
Cc1cc(SCC(=O)OCC(=O)N2CCN(C(=O)c3ccco3)CC2)c(C)cc1Br | 11% | i | 5% | i | 8% | -10
CC(=O)Oc1ccc(CN2C(=O)C(CCc3ccccc3)ON=C2c2cnccn2)cc1 (stereo not given) | 17% | i | . | i | 14µM* | -3
O=S(=O)(Nc1ccc(Br)cn1)c1ccc(Cl)s1 | 5% | i | -9% | i | 11µM* | -2
O=C(Nc1cccc(C(=O)N2CCCCC2)c1)c1nsc2ccccc12 | . | i | -8% | i | 35µM* | -2
Cc1ccc(S(=O)(=O)Nc2ccc3c(c2)CC(=O)N([C@H](C)CO)C[C@@H](C)[C@H](CN(C)S(=O)(=O)c2ccccc2)O3)cc1 | 0% | i | -9% | ? | 17% | -14
Cc1ccc(/C=C2\SC(N3CCCCC3)=NC2=O)cc1 | 0% | i | 5% | i | 10µM* | -5
COc1ccc(C2C3=C(COC3=O)Nc3c2c(=O)[nH]c(=O)n3CC(C)C)cc1 (stereo not given) | . | . | . | . | . | -7
CCCc1cc(=O)oc2cc(OCc3ccc(C(=O)O)cc3)ccc12 | 3% | i | -7% | i | 2.5µM* | -5
Cc1ccc(Cn2c(CNC(=O)c3ccccc3Br)nc3cccnc32)cc1 | . | i | -20% | i | 11µM* | -5
COc1ccc(OCCn2c(C(C)Oc3ccccc3)nc3ccccc32)cc1 (stereo not given) | . | ? | 0% | i | 20µM* | 2
Cc1ccc(NC(=O)c2cc(C)n(-c3cccc(C)c3)c2C)cc1 | -5% | i | 26% | i | ? | 1
CCOC(=O)N1CCN(C(=O)C2CCN(S(=O)(=O)c3cc(Cl)ccc3Cl)CC2)CC1 | 15% | i | 3% | ? | 11µM* | -5
COCCN(CCOC)CCOc1cccc(C#N)c1 | . | . | . | . | . | -2
O=C1CC(c2ccsc2)c2ncn(-c3ccccc3)c2N1 (stereo not given) | . | . | . | . | . | 67
COc1cc(OC)c(NC(=O)c2ccc3c(Cl)c4c(nc3c2)CCCC4)cc1Cl | . | i | -1% | i | 0% | -7
CC(C)Cn1nc(C(=O)Nc2ccc(I)cc2)c2ccccc2c1=O | . | . | . | . | . | 10

From PubChem
